This is a sample that favours compounds with a hit; in the whole collection about 2.6% have one here.
Nrf2 inh: Nrf2 pathway inhibition | A549 ARE-Fluc reporter, luciferase luminescence, 18-24 h | Potency, µM (top dose mostly 46 µM), without a hit: at the top dose activity change, negative = inhibition, actives largely listed as inhibitors | 2.1% of 360,000 active | AID 504444; note: potency is the fitted concentration of half-maximal effect; % is set by controls: 0 for no effect and ±100 for the full control effect; nearly all actives have a fitted effect of over 60% in size
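A549 ARE_Fluc cells, 5000/well, 5% FBS OPTI-MEM; compounds in dose-response, 18-24 h at 37 °C/5% CO2; CellTiter-Fluor viability read (Ex 405/Em 525), then BugLite luciferase luminescence = Nrf2 activity.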
A-T KAP1 phos: potential ataxia-telangiectasia treatments restoring KAP-1 phosphorylation | 0.19% of 320,000 active | F2112 A-T fibroblasts, KAP-1 phosphorylation AlphaLISA; neocarzinostatin DNA damage 30 min before lysis | Potency, µM (titrated, usually from 57.5 µM), for inactives: top-dose activation, most hits filed as activators | AID 485349; note: potency is the fitted concentration of half-maximal effect; % of control where 0% means no effect; nearly all actives have a fitted effect of over 45% in size
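ATM-like activity read as KAP-1 phosphorylation via AlphaLISA donor/acceptor antibody pairs after lysis and 6 hr at 25C. Cells were ATM-null patient fibroblasts (F2112, hTERT), dosed 60 min, then exposed to the DSB inducer NCS for 30 min.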
Nrf2 activator: activators of Nrf2 (ARE) signaling; 0.31% of 410,000 active; Potency, µM (doses to about 46.1 µM), inactives show at the top dose activation, usual class: activators; AREc32 ARE-luciferase reporter (MCF7-derived line), luminescence, 24 h; note: potency is the fitted concentration of half-maximal effect; % of control where 0% means no effect; nearly all actives have a fitted effect of over 65% in size
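Steps: seed AREc32_Fluc cells (1000/well, 5% FBS OPTI-MEM); incubate overnight at 37 deg C; add 23 nL compound; incubate 24 hr; add Steady-Glo; hold 30 min RT; read luminescence.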
TCR act: activators of T cell receptors; primary human leukocytes, anti-CD3, IL-2 HTRF, 48 h; Potency, µM (titrated, usually from 9.22 µM), for the others: top-dose activation of IL-2 secretion, actives largely listed as activators; 330,000 tested, under 10 active; note: % of control where 0% means no effect
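Human primary leukocytes + a-CD3 beads + cpd, 48 hr; IL-2 in supernatant by HTRF (ex 320nm / em 665nm). No co-stimulatory signal supplied.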
CCT modulator: cytosolic chaperonin activity modulation | purified chaperonin ATPase assay, HTRF ADP detection, 30 min | activity change, % (no concentration beside the values), hits read low | 0.3% of 360,000 active; in the data active = activity change below about -30%; note: % is set by controls: 0 for no effect and ±100 for the full control effect
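TRiC (40 or 20 nM final, by batch activity) in 30 mM Tris pH 7.4, 100 mM KCl, 5 mM MgCl2, 1 mM DTT was treated with compound at 76 uM single dose, then 10 uM ATP, 30 min at 37 °C. ADP was read by HTRF Transcreener.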
A549 viability: A549 cytotoxicity, counter-screen for Nrf2 inhibitors; Potency, µM (series often up to 46 µM), inactives show at the highest dose activity change, negative = cytotoxicity, most hits filed as inhibitors; A549 ARE-Fluc cells, CellTiter-Fluor viability, 18-24 h; 0.16% of 390,000 active; note: potency is the fitted concentration of half-maximal effect; % is set by controls: 0 for no effect and ±100 for the full control effect
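A549 ARE_Fluc cells in 5% FBS OPTI-MEM were exposed to compounds in concentration-response for 18-24 h at 37 deg C. Viability was read by CellTiter-Fluor fluorescence (Ex 405/Em 525) after 30 min, before the luciferase read.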
An asterisk follows results filed as active. Unless noted, calls come from the whole dose curve; as a rule, active = well fitted curve in the direction sought with a large enough effect; inconclusive = small, poorly fitted or top-dose-only effect, or another doubt; inactive = no such curve, though single readings can be large; an effect the other way counts as inactive or inconclusive.

How did O=C(OCC(O)COc1ccccc1)c1ccc([N+](=O)[O-])cc1 (stereo not given) do in these assays?
Nrf2 inh: 6%; A-T KAP1 phos: 0%; Nrf2 activator: -1%; TCR act: 1%; CCT modulator: -1; A549 viability: 0%

What do the screens show for `Cc1ccc(S(=O)(=O)Nc2nc3ccccc3nc2Nc2cccc(S(=O)(=O)N3CCCC3)c2)cc1`?
Nrf2 inh: 9.2µM*; A-T KAP1 phos: 2%; Nrf2 activator: -1%; TCR act: -2%; CCT modulator: 0; A549 viability: -13%

What do the screens show for `CCOc1ccc(-n2c(-c3ccc(Br)cc3)c[n+]3c2CCCCC3)cc1`?
Nrf2 inh: inconclusive; A-T KAP1 phos: 0%; Nrf2 activator: 1%; TCR act: 4%; CCT modulator: -1; A549 viability: -14%

What do the screens show for `O=C(C1CC1)N1CCN=C1SCc1ccccc1`?
Nrf2 inh: -29%; A-T KAP1 phos: 10%; Nrf2 activator: -1%; TCR act: -2%; CCT modulator: 3; A549 viability: 0%

What do the screens show for `Cc1oc(-c2ccccc2)nc1Cn1cccc1C1=NC(c2ccccc2)CO1` (stereo not given)?
Nrf2 inh: 21µM*; A-T KAP1 phos: 10%; Nrf2 activator: 0%; TCR act: -3%; CCT modulator: 0; A549 viability: -9%

What do the screens show for `COc1ccc(Cl)cc1NC(=O)C1COc2ccccc2O1` (stereo not given)?
Nrf2 inh: 3%; A-T KAP1 phos: 8%; Nrf2 activator: 3.5µM*; TCR act: 4%; CCT modulator: -3; A549 viability: 0%

Results for O=C(CSc1nnc(Cc2cccs2)n1-c1ccccc1)Nc1ccc2c(c1)OCCO2 ?
Nrf2 inh: 4%; A-T KAP1 phos: 2%; Nrf2 activator: 3%; TCR act: 6%; CCT modulator: -24; A549 viability: -11%

How did Cc1ccc(C2(C)NC(=O)N(CC(=O)Nc3nc(-c4ccccn4)cs3)C2=O)cc1 (stereo not given) do in these assays?
Nrf2 inh: inconclusive; A-T KAP1 phos: 3%; Nrf2 activator: 0%; TCR act: -2%; CCT modulator: -2; A549 viability: -12%

What do the screens show for `O=C(CSc1nc2cc(Cl)ccc2s1)NCC1CCCO1` (stereo not given)?
Nrf2 inh: 12µM*; A-T KAP1 phos: 25%; Nrf2 activator: 3%; TCR act: 14%; CCT modulator: -7; A549 viability: -10%

What do the screens show for `O=C(O)c1ccc(N/N=C/C(Br)=C/c2ccccc2)cc1`?
Nrf2 inh: inconclusive; A-T KAP1 phos: -31%; Nrf2 activator: inconclusive; TCR act: 1%; CCT modulator: -1; A549 viability: inconclusive

How did COc1cc2c(C#N)c(N3CCN(c4ccccc4OC)CC3)nc(N)c2c(N)n1 do in these assays?
Nrf2 inh: 16µM*; A-T KAP1 phos: 3%; Nrf2 activator: 0%; TCR act: -3%; CCT modulator: -5; A549 viability: inconclusive

What do the screens show for `O=C(NCC1CCCO1)c1cccc2c1C(=O)c1ccc(N3CCC(Cc4ccccc4)CC3)cc1S2(=O)=O` (stereo not given)?
Nrf2 inh: 21µM*; A-T KAP1 phos: -13%; Nrf2 activator: -2%; TCR act: 0%; CCT modulator: 1; A549 viability: -8%

Results for COc1ccc(OC)c(/C=C/C(=O)Nc2cccc(S(=O)(=O)N3CCCC3)c2)c1 ?
Nrf2 inh: 13µM*; A-T KAP1 phos: 25%; Nrf2 activator: -1%; TCR act: 7%; CCT modulator: 0; A549 viability: 16%

How did COc1cc(NC(=O)CCCc2nnc3n(CC(C)C)c(=O)c4sccc4n23)cc(OC)c1 do in these assays?
Nrf2 inh: -18%; Nrf2 activator: 0%; A549 viability: -10%

How did O=C(NC(=O)c1cccc(F)c1)Nc1ccc(-c2cc(C(F)(F)F)nn2-c2ccccc2)cc1 do in these assays?
Nrf2 inh: -13%; Nrf2 activator: 0%; A549 viability: 5%

How did CCc1ccc(NC(=O)CC2C(=O)N(c3ccc(Cl)cc3)C(=O)N2Cc2cccs2)cc1 (stereo not given) do in these assays?
Nrf2 inh: -12%; Nrf2 activator: 5%; A549 viability: -5%

How did CC(=O)N1CCc2c(sc3c2c(=O)n(Cc2ccccc2)c(=O)n3Cc2cccc(Cl)c2)C1 do in these assays?
Nrf2 inh: 21µM*; Nrf2 activator: -1%; A549 viability: -21%

Results for COCC(C)n1c(SCc2nc(N)nc(Nc3ccccc3C)n2)nc2ccccc2c1=O (stereo not given) ?
Nrf2 inh: -9%; A-T KAP1 phos: -4%; Nrf2 activator: 0%; TCR act: 2%; CCT modulator: 3; A549 viability: 10%

How did O=C1CCc2cc(S(=O)(=O)Nc3cc(F)cc(Cl)c3)c(F)cc2N1 do in these assays?
Nrf2 inh: 0%; A549 viability: inconclusive

Results for COc1cc(/C=C/C(=O)Nc2ccc(OC)c(S(=O)(=O)N3CCOCC3)c2)ccc1OC(F)F ?
Nrf2 inh: 18µM*; A-T KAP1 phos: 5%; Nrf2 activator: 0%; TCR act: -2%; CCT modulator: -2; A549 viability: -26%

What do the screens show for `CC(=O)c1c(C(C)=O)c(C)n(-c2nc(-c3ccc(C)c(C)c3)c(C)s2)c1C`?
Nrf2 inh: 13µM*; A-T KAP1 phos: -3%; Nrf2 activator: 0%; TCR act: -2%; CCT modulator: 0; A549 viability: -3%

Results for O=C(COC(=O)c1cc(-c2ccccc2)nc2c(Cl)cccc12)c1ccc(F)cc1 ?
Nrf2 inh: 13%; Nrf2 activator: -1%; A549 viability: 6%

How did COc1ccc(OC)c(NC(=O)CCN2CCN(C)CC2)c1 do in these assays?
Nrf2 inh: -5%; A-T KAP1 phos: 5%; Nrf2 activator: -1%; TCR act: 6%; CCT modulator: 1; A549 viability: -3%

What do the screens show for `COc1ccc(OC)c(-c2cc(C3CCN(c4ncccc4[N+](=O)[O-])CC3)[nH]n2)c1`?
Nrf2 inh: inconclusive; A-T KAP1 phos: -10%; Nrf2 activator: 0%; TCR act: 4%; CCT modulator: 0; A549 viability: inconclusive

What do the screens show for `CC1=C(CO)C(=O)OC([C@@H](C)C2CC[C@H]3C4C[C@H]5O[C@]56[C@@H](O)C=CC(=O)[C@]6(C)C4CC[C@]23C)C1` (stereo not given in full)?
Nrf2 inh: 13µM*; A-T KAP1 phos: 5%; Nrf2 activator: -2%; TCR act: 15%; CCT modulator: -2; A549 viability: -18%

High-throughput results deposited in PubChem by National Center for Advancing Translational Sciences (NCATS).
